Screen size: about 16,000 compounds; about 4,000 (25%) were called active. Roughly 26% stayed inconclusive and do not appear here. Not all results are given here. Unmarked numbers belong to inactive results. Calls come from the whole dose curve; as a rule, active = well fitted curve in the direction sought with a large enough effect; inconclusive = small, poorly fitted or top-dose-only effect, or effect the other way; inactive = no such curve, though single readings can be large or run the other way.
molecular target: Cytochrome P450 2C9 (Homo sapiens) (UniProt P11712); assay: Cytochrome panel assay with activity outcomes; conditions: recombinant CYP, pro-luciferin dealkylation, luminescence, p450-cyp2c9; series mostly up to 57.1 µM; activity, negative = inhibition: at the top concentration
Procedure: The P450 gene superfamily is involved in the metabolism and clearance of xenobiotics. This assay used various human CYP P450 isozymes to measure the dealkylation of various pro-luciferin substrates to luciferin. The luciferin is then measured by luminescence after the addition of a luciferase detection reagent. Pro-luciferin substrate concentration in the assay was equal to its KM for its CYP P450 isozyme. Inhibitors and some substrates limit the production of luciferin, and decrease measured luminescence.
NCGC Assay Protocol Summary:
1, Reagent, 2 uL, Isozyme and Pro-Luciferin
2, Library compounds, 23 nl, 40 uM to 0.24 nM dilution series
3, Controls, 23 nl, Isozyme specific inhibitor
4, Reagent, 2 uL, NADPH regeneration solution
5, Incubation time, 60 min, Isozyme specific temperature
6, Reagent, 4ul, Detection reagent
7, Incubation time, 20 min, Isozyme specific temperature
8, Detection, 1 sec, ViewLux luminescent read
The luciferase-based P450-GloTM Screening Systems were obtained from Promega (Madison, WI) for CYP 1A2 (V9770), CYP 2C9 (V9790), CYP2 C19 (V9880), CYP 2D6 (V9890), and CYP 3A4 Luciferin-PPXE (V9910) and were adapted for 1,536-well microplates and an automated protocol. The control compounds furafylline for 1A2 (F124), sulfaphenazole for CYP 2C9 (S0758), ketoconazole for CYP 2C19 (K1003), quinidine for 2D6 (Q3625), and ketoconazole for 3A4 (K1003) were purchased from Sigma Aldrich (St. Louis, MO). Recombinant P450 enzymes were obtained from baculovirus constructs expressed in insect cells (BD/Gentest).
Medium-binding white solid Kalypsys plates used. Mixtures kept on ice. 1A2: 10 nM 1A2, 100 uM Luc-ME, 100 mM KPO4; 2C9: 10 nM 2C9, 100 uM Luc-H, 25 mM KPO4; 2C19: 5 nM 2C19, 10 uM Luc-H EGE, 50 mM KPO4; 2D6: 5 nM 2D6, 30 uM Luc-ME EGE, 100 mM KPO4; 3A4: 10 nM, 25 uM Luc-PPXE. All amounts are reflected in their final concentration, working concentration is 2x.
NADPH regeneration solution: 1.3 mM NADP+, 3.3 mM glucose-6-phosphate, 3.3 mM MgCl2, 0.4 U/mL glucose-6-phosphate dehydrogenase for all isozymes, 200 mM KPO4 for 3A4. Mixture prepared at RT but kept on ice during automated run.
RT incubation in auxilliary plate hotel for 1A2, 2D6, and 3A4; 37C for 2C9 and 2C19.
Keywords: P450, CYP1A2, CYP2C19, CYP2C9, CYP2D6, CYP3A4, Luciferase, MLSMR, MLSCN, NIH Roadmap, qHTS, NCGC
% is set by controls: 0 for no effect and ±100 for the full control effect.

Sequence of Cytochrome P450 2C9 (Homo sapiens) (P11712 whole entry, looked up): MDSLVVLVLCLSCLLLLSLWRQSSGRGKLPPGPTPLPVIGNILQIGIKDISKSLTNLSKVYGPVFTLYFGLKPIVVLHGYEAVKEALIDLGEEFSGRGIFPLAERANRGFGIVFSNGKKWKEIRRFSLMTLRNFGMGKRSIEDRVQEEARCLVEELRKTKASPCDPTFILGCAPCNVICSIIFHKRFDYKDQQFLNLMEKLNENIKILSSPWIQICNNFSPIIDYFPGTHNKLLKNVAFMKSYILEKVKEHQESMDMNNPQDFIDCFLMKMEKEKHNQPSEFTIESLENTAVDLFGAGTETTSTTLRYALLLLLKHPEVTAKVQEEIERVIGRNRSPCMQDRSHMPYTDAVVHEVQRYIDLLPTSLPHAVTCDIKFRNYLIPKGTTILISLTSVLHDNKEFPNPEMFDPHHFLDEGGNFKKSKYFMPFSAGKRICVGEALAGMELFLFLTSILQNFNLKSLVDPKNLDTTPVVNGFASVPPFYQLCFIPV

Structure (SMILES) | activity, negative = inhibition | AC50
CC(C)Oc1cccc(C(=O)NC(=S)N2CCN(c3ccc(C(F)(F)F)cc3[N+](=O)[O-])CC2)c1 |  | 3.16 µM (active)
COc1ccc(C(=O)Nc2cccc(OC(=O)c3ccc(C)c(C)c3)c2)cc1 |  | 3.55 µM (active)
CN(CCc1ccc(Cl)c(Cl)c1)CCN1CCCCCC1 | -6.84% | 
C[C@@H](C1=C(CCN(C)C)Cc2ccccc21)c1ccccn1 |  | 0.501 µM (active)
COc1ncc2nc(-c3cccs3)c(=O)n(CCC#N)c2n1 | -3.19% | 
O=C(O)/C(=C\c1ccccc1)c1ccccc1 | -20.6% [at 11.4 µM] | 
O=C(CC1CCCCC1)N1CCC(c2nc(-c3ccc(S(=O)(=O)N4CCCC4)cc3)no2)CC1 |  | 7.94 µM (active)
CCc1nc2cc(CC(=O)O)ccc2o1 | 1.01% | 
O=C1NC(=O)[C@@](Cc2ccccc2)(c2cccnc2)N1 | -6.71% [at 11.4 µM] | 
CC(=O)OCCCN1c2ccccc2Nc2nnc(-c3ccccc3)cc21 |  | 1.78 µM (active)
C#CCCCO/N=C1/C[C@@H](O)[C@@H](O)[C@@H]2[C@@H]3C(=O)N(CC)C(=O)[C@H]3CC[C@H]12 | 3.17% [at 11.4 µM] | 
COCC(C)NCc1cccc(C)c1 (stereo not drawn) | 11.4% | 
COC(=O)N1CCC2(CCCN(Cc3nccs3)C2)CC1 | -13.7% | 
CNC(=O)[C@@H]1O[C@@H](n2cnc3c(NCc4cccc(I)c4)ncnc32)[C@H](O)[C@@H]1O | -12% | 
COC(=O)C1=C(C)N=C2SC(C)C(=O)N2C1/C=C/c1ccccc1 (stereo not drawn) |  | 4.47 µM (active)
CCCn1nc(NC(=O)CC(C)C)c2cc3ccccc3nc21 |  | 2 µM (active)
C=CCNc1oc(/C=C/c2ccccc2)nc1C#N |  | 4.47 µM (active)
C[C@@H](C(=O)O)c1ccc(-c2ccccc2)c(F)c1 |  | 10 µM (active)
N#CCCn1c(=O)c(-c2cc(F)cc(F)c2)nc2cnc(Nc3ccccc3)nc21 | 18.7% | 
COc1ccccc1N1CCN(CCn2c(=O)[nH]c3c([nH]c4ccccc43)c2=O)CC1 | -9.66% | 
CN1CCN(c2ncncc2-c2ccccc2Cl)CC1 | -9.71% [at 2.29 µM] | 
c1ccc2nc(C3=NCCN3)cnc2c1 | 16.2% | 
CC(=O)NCCNc1ncncc1-c1ccccc1CN(C)C | 4.96% [at 2.29 µM] | 
Nc1nonc1-c1noc(CCCN2C(=O)c3ccccc3C2=O)n1 | -29.3% | 

Structure (SMILES) | activity, negative = inhibition | AC50
CCCc1c(-c2ccc(O)cc2)nn(-c2ccc(O)cc2)c1-c1ccc(O)cc1 | 19.1% | 
C[C@]12CC[C@H]3c4ccc(O)cc4CC[C@@H]3[C@H]1CC[C@@H]2OC(=O)CCC1CCCC1 | 17.9% [at 11.4 µM] | 
O=C(Nc1ccc2c(c1)OCCO2)C1CCN(C(=O)c2ccccc2)CC1 | -40.1% | 
COc1ccc(S(=O)(=O)Nc2ccc(S(=O)(=O)N3CCCCC3)cc2)cc1C |  | 0.355 µM (active)
COc1ccccc1NC(=O)C(C/C=C(\C)Cl)C(C)=O (stereo not drawn) | -5.41% | 
CCc1ccc(Nc2ncccc2C#N)cc1 |  | 17.8 µM (active)
Cc1cnc(CNc2cc(-c3cccc(C#N)c3)ncn2)cn1 | 19.4% [at 2.29 µM] | 
CCNc1ncc2nc(-c3cc(F)cc(F)c3)c(=O)n(C[C@H]3CCCO3)c2n1 | 5.57% | 
CN(C)CC(CN(C)C)c1ccccn1 | -2.56% [at 11.4 µM] | 
Cc1c(CCO)c(=O)n(C)n1C(=O)c1ccc(F)cc1 | 55% | 
O=C(NCCc1ccccc1)C(=O)NCC1(c2ccccc2)CCCC1 | -15.3% | 
CC(C)(C)CNC(CO)C12CC3CC(CC(C3)C1)C2 (stereo not drawn) | -9.91% | 
O=Nc1c(O)n(Cc2cccc(Cl)c2)c2ccccc12 |  | 2.51 µM (active)
Cc1ccccc1-c1cncnc1NCc1cccs1 | 0.654% [at 2.29 µM] | 
O=C(c1cnccn1)N1CCC2(CC1)CCN(c1ccccc1)CC2 | 3.2% | 
CCCSc1nnc2n(N)c(=O)c3ccccc3n12 | -23.6% | 
O=C(NNC(=O)c1cc(-c2ccc(Cl)c(Cl)c2)nc2ccccc12)Nc1ccccc1 |  | 4.47 µM (active)
COc1cccc([C@@H]2Oc3ccc(OC)cc3/C(=N/O[C@@H](C)c3cn([C@H]4COC[C@H]4O)nn3)[C@@H]2O)c1 | -15.5% [at 11.4 µM] | 
CC(C)(CO)N1CCN(C(=S)Nc2ccccc2)CC1 | 10.3% [at 11.4 µM] | 
c1c[nH]c(CN2CCN(Cc3ncc[nH]3)CC2)n1 | -13% [at 11.4 µM] | 
COc1cccc(/C=N/NC(=O)c2nc(-c3ccccc3)cc(-c3ccccc3)n2)c1 | 11.1% | 
CCn1nc(C(=O)Nc2ccccc2C)c(Cl)c1Cl | -15.8% | 
O=c1c(-c2ccc(F)cc2)nc2cnc(N3CCNCC3)nc2n1Cc1cccs1 |  | 15.8 µM (active)

Source: PubChem BioAssay AID1851 (National Center for Advancing Translational Sciences (NCATS), 2009)
